Experimental findings from PubChem BioAssay (NCI) are described below.

Some test systems named below: SK-MEL-2 melanoma; SN12C renal; UO-31 renal; TK-10 renal; ACHN renal; CAKI-1 renal; CCRF-CEM leukemia; MOLT-4 leukemia; SR leukemia; RPMI-8226 leukemia; OVCAR-8 ovarian; OVCAR-5 ovarian; OVCAR-4 ovarian; SK-OV-3 ovarian; IGROV1 ovarian; OVCAR-3 ovarian; HS 578T breast; NCI/ADR-RES ovarian.
What all share (experiment): NCI-60 one-dose screen, 48 h (100 = growth as untreated, 0 = no growth, -100 = all killed)
What all share (settings): 10 µM unless noted

SMILES strings stand for the structures. About 83,000 compounds went through this panel and 20% of them were active in at least one assay; those are over-represented in the sample as a whole.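 48-hour exposure, single concentration, 96-well plates; percent growth endpoint where 0 means no net growth. Active: below 10.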 Unmarked numbers belong to inactive results. Activity calls are given as the source filed them.

As to `O=C(CNc1c(Cl)cccc1Cl)Nc1ccc(-c2nc3ccccc3s2)cc1`, the growth with SK-MEL-2 melanoma is 84.8%; in the test with SN12C renal, 48%; with UO-31 renal it was 73.7%; in the test on TK-10 renal it was 106%; with ACHN renal it was 42.3%; with CAKI-1 renal, 28.8%. The growth with CCRF-CEM leukemia is 2.24% (active); in the test with MOLT-4 leukemia, 5.63% (active); in the test on SR leukemia, 10.7%; in the test on RPMI-8226 leukemia, 59.8%; in the test with OVCAR-8 ovarian, 66.7%; with OVCAR-5 ovarian, 110%. Moreover, the growth is 17.5% with OVCAR-4 ovarian; 97.8% with SK-OV-3 ovarian; 49.3% with IGROV1 ovarian; 54.4% in the test on OVCAR-3 ovarian; 87.2% with HS 578T breast; 64% with NCI/ADR-RES ovarian.

On to `CCOC(=O)C(Cc1ccccc1)n1c(O)c(C=Nc2ccc(C(=O)OCCN(CC)CC)cc2)sc1=O` (configuration not stated), for which the growth with SK-MEL-2 melanoma is 90.7%; with SN12C renal, 92.1%; with UO-31 renal it was 84.7%; in the test with TK-10 renal, 112%; with ACHN renal, 104%; with CAKI-1 renal, 97.4%. Further, the growth was 68.2% with CCRF-CEM leukemia; 69.3% in the test with MOLT-4 leukemia; 23.7% in the test on SR leukemia; 68% with RPMI-8226 leukemia; 92.8% with OVCAR-8 ovarian; 100% in the test with OVCAR-5 ovarian. The growth was 89.4% in the test with OVCAR-4 ovarian; 106% with SK-OV-3 ovarian; 97.5% in the test with IGROV1 ovarian; 93% in the test on OVCAR-3 ovarian; 88.1% in the test with HS 578T breast; 107% with NCI/ADR-RES ovarian.

`Nc1c(C(=O)Nc2cccc(C(F)(F)F)c2)sc2nc3c(cc12)C(O)CCC3` (configuration not stated): the growth in the test on SK-MEL-2 melanoma was 30.7%; in the test on SN12C renal, 51.5%; with UO-31 renal it was 49.9%; in the test on TK-10 renal, 54.6%; with ACHN renal, 54.6%; in the test on CAKI-1 renal, 30.1%. In addition, the growth in the test with CCRF-CEM leukemia was 14.5%; with MOLT-4 leukemia, 24.7%; with SR leukemia it was 24%; with RPMI-8226 leukemia, 15.6%; with OVCAR-8 ovarian, 46.2%; with OVCAR-5 ovarian, 53.5%. For the same molecule, the growth is 58.5% in the test with OVCAR-4 ovarian; 25.7% with SK-OV-3 ovarian; 54.4% in the test on IGROV1 ovarian; 2.06% (active) in the test on OVCAR-3 ovarian; 51.2% in the test with HS 578T breast; 22.5% in the test with NCI/ADR-RES ovarian.

Consider `O=C(CN1CCOCC1)Nc1ccc(-c2nc3ccccc3s2)cc1`, for which the growth is 115% with SK-MEL-2 melanoma; 101% in the test on SN12C renal; 95% with UO-31 renal; 112% in the test on TK-10 renal; 104% in the test with ACHN renal; 99.7% in the test with CAKI-1 renal. Moreover, the growth is 95.5% with CCRF-CEM leukemia; 99.4% with MOLT-4 leukemia; 102% with SR leukemia; 94% with RPMI-8226 leukemia; 102% in the test on OVCAR-8 ovarian; 93.4% with OVCAR-5 ovarian. For the same molecule, the growth in the test with OVCAR-4 ovarian is 101%; in the test on SK-OV-3 ovarian, 121%; in the test on IGROV1 ovarian it was 106%; with OVCAR-3 ovarian, 96.3%; with HS 578T breast it was 110%; in the test with NCI/ADR-RES ovarian it was 105%.

As for `COc1ccc(OC)c(-c2ccc(-c3ccccc3N)c3[nH]c4ccccc4c23)c1`, the growth was 77.1% in the test on SK-MEL-2 melanoma; 87.6% in the test with SN12C renal; 58.4% in the test on UO-31 renal; 103% in the test on TK-10 renal; 80.7% with ACHN renal; 73% with CAKI-1 renal. The growth with CCRF-CEM leukemia is 103%; in the test on MOLT-4 leukemia, 56.4%; in the test with SR leukemia, 81.7%; in the test on RPMI-8226 leukemia it was 70.3%; in the test with OVCAR-8 ovarian it was 83.8%; with OVCAR-5 ovarian, 110%. The growth is 69.6% in the test on OVCAR-4 ovarian; 88.6% in the test with SK-OV-3 ovarian; 59.5% in the test with IGROV1 ovarian; 75.1% with OVCAR-3 ovarian; 94.3% in the test with HS 578T breast; 85.8% in the test on NCI/ADR-RES ovarian.

Turning to `O=S(=O)(NCCCNc1nccc(-c2c(-c3ccc(F)c(O)c3)nc3sccn23)n1)c1ccc(Cl)cc1`, the growth was 27.7% in the test on SK-MEL-2 melanoma; 77.4% in the test with SN12C renal; 67.8% in the test on UO-31 renal; 135% with TK-10 renal; 65.9% with ACHN renal; 54.7% in the test with CAKI-1 renal. For the same molecule, the growth with CCRF-CEM leukemia was 35.2%; in the test on MOLT-4 leukemia it was 46.1%; in the test with SR leukemia, 61.6%; in the test with RPMI-8226 leukemia it was 43.1%; with OVCAR-8 ovarian, 52.9%; in the test on OVCAR-5 ovarian, 129%. Also, the growth was 99.1% in the test with OVCAR-4 ovarian; 85.3% in the test with SK-OV-3 ovarian; 80.2% with IGROV1 ovarian; 88.7% in the test with OVCAR-3 ovarian; 91.1% in the test on HS 578T breast; 103% in the test with NCI/ADR-RES ovarian.

`O=C(/C=C/CN1CCCCC1)Nc1cc2c(Nc3ccc(F)c(Cl)c3F)ncnc2cc1OCCOC(F)F`: the growth was 36.1% in the test on SK-MEL-2 melanoma; 7.28% (active) with SN12C renal; 10.4% with UO-31 renal; 8.8% (active) in the test on TK-10 renal; 5.75% (active) with ACHN renal; 5.99% (active) in the test on CAKI-1 renal. Also, the growth in the test with CCRF-CEM leukemia is 24.6%; in the test with MOLT-4 leukemia, 1.31% (active); with SR leukemia, 11.5%; in the test with RPMI-8226 leukemia, 12.7%; in the test with OVCAR-8 ovarian, 19.5%; in the test on OVCAR-5 ovarian, 34.8%. Further, the growth is 12.9% with OVCAR-4 ovarian; -6.19% (active) in the test with SK-OV-3 ovarian; -9.94% (active) with IGROV1 ovarian; 0.43% (active) in the test with OVCAR-3 ovarian; -7.08% (active) in the test on HS 578T breast; 9.16% (active) with NCI/ADR-RES ovarian.

Regarding `COc1cccc(/C=C/C(=O)c2sc(Nc3ccc(O)cc3)nc2C)c1`, the growth in the test with SK-MEL-2 melanoma is 79.9%; with SN12C renal, 86.2%; in the test on UO-31 renal it was 62%; in the test with TK-10 renal, 114%; with ACHN renal it was 98.1%; with CAKI-1 renal, 105%. For the same molecule, the growth is 13.3% in the test with CCRF-CEM leukemia; 30.8% with MOLT-4 leukemia; 35.8% with SR leukemia; 4.79% (active) with RPMI-8226 leukemia; 99.4% with OVCAR-8 ovarian; 111% in the test on OVCAR-5 ovarian. For the same molecule, the growth is 96.9% in the test on OVCAR-4 ovarian; 103% with SK-OV-3 ovarian; 88.1% in the test with IGROV1 ovarian; 75.7% in the test on OVCAR-3 ovarian; 103% in the test on HS 578T breast; 99% in the test on NCI/ADR-RES ovarian.

`COc1cc(OC)c(C(=O)/C=C/c2ccc(C#N)cc2)c(OC)c1`: the growth with SK-MEL-2 melanoma is -11% (active); with SN12C renal, 19.6%; in the test with UO-31 renal, 32.4%; with TK-10 renal it was 19.1%; in the test with ACHN renal, 17.5%; with CAKI-1 renal, 18.5%. Besides, the growth in the test on CCRF-CEM leukemia was 7.44% (active); in the test on MOLT-4 leukemia, 14.3%; with SR leukemia it was 6.75% (active); in the test on RPMI-8226 leukemia it was 4.28% (active); with OVCAR-8 ovarian it was 11.7%; in the test on OVCAR-5 ovarian it was 41.8%. Moreover, the growth is 32.8% in the test on OVCAR-4 ovarian; 17.2% in the test on SK-OV-3 ovarian; 14% in the test on IGROV1 ovarian; 8.04% (active) in the test on OVCAR-3 ovarian; 32% with HS 578T breast; 24.1% in the test with NCI/ADR-RES ovarian.
